Common to all, as to assay: PBM binding z-score (relative to random genomic background probes); higher = stronger binding; sequences stand for … in GC…GCGATTGACAGCGTAGAATGAAGG
Assay [1] has as its system FXR:RXRa (NR concentration 270 nM, RXRa partner concentration 90 nM). The essentials:
(§1)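 Ligand-free nuclear receptor dimers were applied to custom Agilent 4×180K protein-binding microarrays whose double-stranded probes carried direct-repeat seeds, single-nucleotide variants, half-site ablations and random human genomic background sequences in 34-nt variable regions. Incubation lasted 1 h. Binding z-scores were computed against the random background probes from regression-normalized fluorescence.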

Assay [2] relates to LXRa:RXRa (NR concentration 270 nM, RXRa partner concentration 90 nM). The essentials:
as §1

Assay [3] relates to LXRa homodimer (NR concentration 270 nM). In outline:
as §1

Assay [4] deals with LXRb:RXRa (NR concentration 270 nM, RXRa partner concentration 90 nM). In outline:
as §1

The test system of assay [5] is LXRb homodimer (NR concentration 270 nM). In outline: as §1
Assay [6] relates to PPARa:RXRa (NR concentration 270 nM, RXRa partner concentration 90 nM). In outline:
as §1

In assay [7] the test system is PPARg:RXRa (NR concentration 180 nM, RXRa partner concentration 90 nM). In outline:
as §1

For assay [8], the system named is PPARg:RXRa 270nM:90nM, anti-RXR (NR concentration 270 nM, RXRa partner concentration 90 nM). The essentials: as §1
For assay [9], the system named is PPARg:RXRa 30nM:10nM, anti-RXR (NR concentration 30 nM, RXRa partner concentration 10 nM). The essentials:
as §1

The test system of assay [10] is PPARg:RXRa 90nM:30nM, anti-RXR (NR concentration 90 nM, RXRa partner concentration 30 nM). In outline:
as §1

Assay [11] relates to PPARg:RXRa DBDmut IVT, anti-RXR (DBD mutation: RXRa K156A/R161A, NR concentration 270 nM, RXRa partner concentration 90 nM). The essentials:
as §1

The subject of assay [12] is PPARg:RXRa IVT, anti-PPARg (NR concentration 270 nM, RXRa partner concentration 90 nM). The essentials:
as §1

Assay [13] has as its system PPARg DBDmut:RXRa IVT, anti-PPARg (DBD mutation: PPARg1 K132A/R137A, NR concentration 270 nM, RXRa partner concentration 90 nM). In outline: as §1
Assay [14] deals with PPARg DBDmut IVT, anti-PPARg (DBD mutation: PPARg1 K132A/R137A, NR concentration 270 nM). The essentials:
as §1

The test system of assay [15] is PPARg homodimer (NR concentration 180 nM). In outline:
as §1

In assay [16] the test system is PXR:RXRa (NR concentration 270 nM, RXRa partner concentration 90 nM). The essentials: as §1
Assay [17] deals with PXR homodimer (NR concentration 270 nM). In outline: as §1
For assay [18], the system named is RARa:RXR (NR concentration 270 nM, RXRa partner concentration 90 nM). The essentials:
as §1

Assay [19] deals with RARa homodimer (NR concentration 270 nM). In outline: as §1
Assay [20] concerns RARb:RXRa (NR concentration 270 nM, RXRa partner concentration 90 nM). In outline:
as §1

For ATCTCTAGGTAAGACTCAGTTCTGTGAAGAACGC, the PBM binding z-score was 0.335 in assay [1]; 0.184 in assay [2]; 0.199 in [3]; 0.00724 in [4]; 0.696 in assay [5]; 0.118 in assay [6]. Moreover, the PBM binding z-score in [7] is -0.0876; in assay [8] it was -0.0102; in assay [9] it was -0.0402; in assay [10] it was -0.012; in assay [11], 1.91; in [12], 0.663. The PBM binding z-score in [13] amounted to 0.175; in assay [14], 0.855; in [15] it was 0.76; in [16] it was 0.28; in assay [17] it was 0.287; in assay [18], 0.274. The PBM binding z-score is 1.02 in [19] and -0.117 in [20].

Consider CGGACTAGGTCATTGACAGGACAGTGAATAGTAA, for which the PBM binding z-score in assay [1] was 3.76; in assay [2], 2.45; in [3], 0.229; in assay [4], 1.86; in assay [5], -0.21; in [6] it was 4.05. In addition, the PBM binding z-score came to 6.69 in assay [7]; 5.73 in [8]; 2.87 in [9]; 4.89 in [10]; 7.36 in [11]; 7.62 in [12]. Moreover, the PBM binding z-score in assay [13] came out at 1.48; in [14], 0.689; in [15], 1.1; in [16] it was 1.6; in [17] it was 0.0677; in [18] it was 2.12. For the same sequence, the PBM binding z-score is 0.305 in assay [19] and 3.53 in [20].

In the case of ACAGAAAGGTGAGTGAAGGTAACTCAGCTGGACG, the PBM binding z-score in assay [1] was 1.15; in assay [2], 0.894; in assay [3], -0.288; in assay [4], 0.22; in [5] it was -0.612; in [6] it was 1.81. Further, the PBM binding z-score is 1.25 in [7]; 1.23 in assay [8]; 0.0865 in [9]; 0.656 in assay [10]; 1.69 in assay [11]; 1.91 in assay [12]. The PBM binding z-score in assay [13] is 0.587; in assay [14], -0.401; in assay [15], 0.248; in [16] it was 0.345; in [17] it was -0.335; in [18] it was 0.81. Further, the PBM binding z-score is 0.239 in assay [19] and 2.47 in assay [20].

Consider GCGACTGGGGCTTCAGCAGGTTACCATAACTTAA, for which the PBM binding z-score in assay [1] was -0.296; in assay [2], -0.21; in assay [3], -0.373; in assay [4] it was 0.63; in [5], -0.572; in assay [6] it was 0.478. Also, the PBM binding z-score in assay [7] is -0.166; in assay [8], -0.624; in assay [9], -0.435; in assay [10], -0.762; in assay [11], 0.693; in assay [12], 0.216. In addition, the PBM binding z-score in assay [13] is -0.978; in assay [14], -1.13; in assay [15], 0.227; in assay [16], -0.117; in assay [17] it was -0.245; in assay [18], 0.339. The PBM binding z-score in [19] was -0.857; in [20], -0.108.

For TTACCAAGGTGATAGGTCGTTGATGCACGCCTTG, the PBM binding z-score in assay [1] was 0.534; in assay [2], 0.702; in [3] it was -0.126; in assay [4], 0.514; in assay [5], -0.482; in [6], 2.84. Moreover, the PBM binding z-score in [7] was determined as 4.06; in [8], 5.47; in assay [9] it was 3.82; in assay [10], 5.61; in [11], 1.07; in assay [12], 2.82. Further, the PBM binding z-score in assay [13] was 0.428; in [14] it was 0.413; in [15] it was 1.26; in assay [16], 0.611; in assay [17], -0.14; in [18] it was 1.36. For the same sequence, the PBM binding z-score in assay [19] was -0.163; in assay [20] it was 1.07.

For TCCCGGAGGACACGAAAGGTCAGAGCTCGACATC, the PBM binding z-score is 3.13 in assay [1]; 3.95 in [2]; 2.89 in assay [3]; 2.93 in [4]; -0.374 in [5]; 3.45 in assay [6]. Moreover, the PBM binding z-score in assay [7] was 1.51; in assay [8] it was 2.59; in [9], 2.05; in assay [10], 2.49; in assay [11] it was 1.58; in [12], 1.17. The PBM binding z-score in [13] was -0.696; in assay [14], -0.402; in [15], 2.86; in assay [16], 3.87; in [17], 0.5; in [18] it was 4.24. Also, the results for the PBM binding z-score in assay [19] and in assay [20] were 1.11 and 4.25, respectively.

Regarding TAGCCTGGGTCATTCAGGGGCCAGTATAGAAAGC, the PBM binding z-score is 3.88 in [1]; 2.28 in assay [2]; -0.548 in assay [3]; 2.04 in assay [4]; 0.00492 in assay [5]; 3.65 in assay [6]. For the same sequence, the PBM binding z-score was determined as 2.29 in assay [7]; 2.38 in [8]; 0.19 in assay [9]; 1.47 in assay [10]; 0.888 in assay [11]; 2.36 in assay [12]. Besides, the PBM binding z-score is 0.524 in [13]; -0.652 in assay [14]; 1.98 in assay [15]; 2.3 in assay [16]; -0.415 in [17]; 3.78 in assay [18]. Also, the PBM binding z-score in assay [19] is -0.568; in [20] it was 3.35.

Source of the values: the supplement of paper PMC6555819.
